Assay results as given in the supplement of paper PMC10646978.
± gives the standard deviation.

These compounds were tested on RAW-Dual (murine macrophage reporter line) (assay: NF-kB reporter (SEAP) activity fold change vs agonist alone; higher = enhanced NF-kB activity). Details: modulator concentration 10 µM; agonist: MPLA […].
Summary of the method: (§1)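 Compound reached 10 μM final in each well by pin transfer, onto RAW-Dual murine macrophage reporter cells seeded at 50 000 per well in 384-well plates. After 1 hour at 37 °C, the cells were stimulated overnight with a PRR agonist. SEAP in the supernatant was read with QUANTI-Blue at 620 nm absorbance for NF-κB, and Lucia luciferase was read with QUANTI-Luc luminescence for IRF. Each signal was turned into fold change against the mean agonist-only control on the same plate, and two replicate plates were averaged with propagated errors.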

Compound	NF-kB reporter
CC(NCCC(c1ccccc1)c1ccccc1)c1ccccc1.Cl (configuration not stated)	0.67 ± 0.075
O=C(Cn1nc(S(=O)(=O)c2cccc(F)c2)ccc1=O)N1CCc2ccccc2C1	0.921 ± 0.053
COc1cc2c(Nc3ccc(Br)cc3F)ncnc2cc1OCC1CCN(C)CC1	1.11 ± 0.094
O=C(c1ccc(S(=O)(=O)N2CCCC2)cc1)N1CC(Nc2ccncn2)C1	0.921 ± 0.057
Cc1cc(C)n(-c2ccc(=O)n(CCNS(=O)(=O)c3ccccc3F)n2)n1	0.937 ± 0.049
O=C(CC12CC3CC(CC(C3)C1)C2)N1CCCCC1	0.949 ± 0.056
COc1ccc(CNC2CCCc3ccccc32)c(OC)c1 (configuration not stated)	0.775 ± 0.12
O=S(=O)(NCc1ccc(-c2cccnc2)nc1)c1ccc(OC(F)(F)F)cc1	0.873 ± 0.058
O=c1oc2cc(O)ccc2s1	1.02 ± 0.026
CNCCC=C1c2ccccc2CCc2ccccc21.Cl	1.8 ± 0.13
CCc1nc(N)nc(N)c1-c1ccc(Cl)cc1	1.03 ± 0.054
Fc1ccc(CN2CCc3c([nH]c4ccccc34)C2)c(F)c1	0.62 ± 0.082
CCOc1nc2cccc(C(=O)O)c2n1Cc1ccc(-c2ccccc2-c2nc(=O)o[nH]2)cc1	1.12 ± 0.073
COc1ccc2c(C)nc(Nc3nc(C)cc(-c4ccccc4)n3)nc2c1	1.07 ± 0.1
Cc1cc(C(=O)NCc2sc(-c3ccccc3Cl)nc2C)c(C)o1	1.09 ± 0.061
Cc1cccc2sc(NNC(=O)c3ccc(S(=O)(=O)N4CCc5ccccc5C4)cc3)nc12	0.93 ± 0.079
COC(=O)C1=C(C)NC(C)=C(C(=O)OC(C)(C)CN(C)CCC(c2ccccc2)c2ccccc2)C1c1cccc([N+](=O)[O-])c1.Cl (configuration not stated)	1.98 ± 1
O=C(O[C@@H]1C[C@@H]2C[C@@H]3C[C@H](C1)N2CC3=O)c1c[nH]c2ccccc12 [Prestw-1510]	0.697 ± 0.043
COc1cc(C=Nc2ccc3oc(-c4ccc(C(C)(C)C)cc4)nc3c2)ccc1OC(=O)c1ccc(Cl)cc1Cl	0.936 ± 0.11
O=C(c1ccc(I)cc1)N(C1CCCCC1)C1CCCCC1	1.09 ± 0.056
Cc1occc1C(=O)Nc1ccc(F)c(F)c1	1.11 ± 0.055
Cc1cc(C(=O)O)n[nH]1	1.03 ± 0.12

Each compound was assayed on RAW-Dual (murine macrophage reporter line) (assay: IRF reporter (Lucia luciferase) activity fold change vs agonist alone; higher = enhanced IRF activity). Details: modulator concentration 10 µM; agonist: 3'3'-cGAMP 10 ug/mL.
Summary of the method: as §1

Compound	IRF reporter
Cc1cc(=O)nc(SCCc2ccccc2)[nH]1	0.952 ± 0.079
CC(=O)c1c(C(C)=O)c(C)n(-c2ccccc2N)c1C	0.983 ± 0.069
Cc1ccc(CCC(=O)N2CC(N3C(=O)C4CC=CCC4C3=O)C2)cc1F (configuration not stated)	0.741 ± 0.037
CCN(CC)C(=O)N1CCN(C)CC1.O=C(O)CC(O)(CC(=O)O)C(=O)O	0.895 ± 0.057
CC1CC2(NC(=O)NC2=O)C(C)CN1C (configuration not stated)	0.99 ± 0.034
COc1ccc(NC(=O)CN2C(=O)c3ccccc3C2=O)c([N+](=O)[O-])c1	0.963 ± 0.048
COc1ccccc1N1CCN(CC(O)COc2cccc3ccccc23)CC1 (configuration not stated)	0.719 ± 0.026
COc1cc2c(Oc3ccc4[nH]c(C)cc4c3F)ncnc2cc1OCCCN1CCCC1	0.927 ± 0.043
CCOc1ccc(Cc2cc([C@@H]3O[C@H](SC)[C@@H](O)[C@H](O)[C@H]3O)ccc2Cl)cc1	1.03 ± 0.053
Cc1cn(-c2cc(NC(=O)c3ccc(C)c(Nc4nccc(-c5cnccn5)n4)c3)cc(C(F)(F)F)c2)cn1	0.867 ± 0.032
O=C(Nc1ccc(-c2cn3ccsc3n2)cc1)C1CCCC1	0.69 ± 0.027
O=Cc1ccc(OCc2cccc([N+](=O)[O-])c2)c(Br)c1	0.963 ± 0.045
CN(C)CC(c1ccc(O)cc1)C1(O)CCCCC1.O=C(O)CCC(=O)O (configuration not stated)	0.913 ± 0.075
O=C(CCCCCN1C(=O)c2cccc3cccc(c23)C1=O)NCCCO	1.02 ± 0.14
Cc1cc(C(=O)Nc2ccccc2S(C)(=O)=O)no1	0.995 ± 0.056
N#CC(=Cc1cn(Cc2ccccc2Cl)c2ccccc12)c1nn(CCO)c(N)c1C#N	0.909 ± 0.063
O=c1cc(CO)occ1O	1.04 ± 0.041
CCOc1ccc(N=Cc2c(Nc3ccc(OCC)cc3)nc3ccccn3c2=O)cc1	0.855 ± 0.051
CC(NCCC(c1ccccc1)c1ccccc1)c1ccccc1.Cl (configuration not stated)	0.735 ± 0.058
O=C(Cn1nc(S(=O)(=O)c2cccc(F)c2)ccc1=O)N1CCc2ccccc2C1	1.02 ± 0.051

Compound	IRF reporter
COc1cc2c(Nc3ccc(Br)cc3F)ncnc2cc1OCC1CCN(C)CC1	0.975 ± 0.048
O=C(c1ccc(S(=O)(=O)N2CCCC2)cc1)N1CC(Nc2ccncn2)C1	0.969 ± 0.071
Cc1cc(C)n(-c2ccc(=O)n(CCNS(=O)(=O)c3ccccc3F)n2)n1	1.01 ± 0.059
O=C(CC12CC3CC(CC(C3)C1)C2)N1CCCCC1	1.1 ± 0.037
COc1ccc(CNC2CCCc3ccccc32)c(OC)c1 (configuration not stated)	0.615 ± 0.027
O=S(=O)(NCc1ccc(-c2cccnc2)nc1)c1ccc(OC(F)(F)F)cc1	0.961 ± 0.054
O=c1oc2cc(O)ccc2s1	0.911 ± 0.05
CNCCC=C1c2ccccc2CCc2ccccc21.Cl	0.41 ± 0.014
CCc1nc(N)nc(N)c1-c1ccc(Cl)cc1	0.941 ± 0.052
Fc1ccc(CN2CCc3c([nH]c4ccccc34)C2)c(F)c1	0.909 ± 0.029
CCOc1nc2cccc(C(=O)O)c2n1Cc1ccc(-c2ccccc2-c2nc(=O)o[nH]2)cc1	0.886 ± 0.042
COc1ccc2c(C)nc(Nc3nc(C)cc(-c4ccccc4)n3)nc2c1	0.914 ± 0.043
Cc1cc(C(=O)NCc2sc(-c3ccccc3Cl)nc2C)c(C)o1	0.98 ± 0.047
Cc1cccc2sc(NNC(=O)c3ccc(S(=O)(=O)N4CCc5ccccc5C4)cc3)nc12	0.929 ± 0.067
COC(=O)C1=C(C)NC(C)=C(C(=O)OC(C)(C)CN(C)CCC(c2ccccc2)c2ccccc2)C1c1cccc([N+](=O)[O-])c1.Cl (configuration not stated)	0.132 ± 0.0065
O=C(O[C@@H]1C[C@@H]2C[C@@H]3C[C@H](C1)N2CC3=O)c1c[nH]c2ccccc12 [Prestw-1510]	0.931 ± 0.04
COc1cc(C=Nc2ccc3oc(-c4ccc(C(C)(C)C)cc4)nc3c2)ccc1OC(=O)c1ccc(Cl)cc1Cl	0.931 ± 0.031
O=C(c1ccc(I)cc1)N(C1CCCCC1)C1CCCCC1	0.832 ± 0.044
Cc1occc1C(=O)Nc1ccc(F)c(F)c1	0.704 ± 0.042
Cc1cc(C(=O)O)n[nH]1	1.06 ± 0.038
